# Measured values: PubChem BioAssay (EPA / NIEHS)
# Several values for one entry are separate records, joined by “and”; a condition that tells them apart may be missing. Identical values can stand only once. Inconclusive results are not listed. Activity calls are given as the source filed them. How the source made its calls, unless noted: active means hit-call score of the fitted dose curve at least 0.9, where 1 is the maximum; inconclusive means response in the unintended direction; inactive means score below 0.9.
# Experiments:
# [1] = target: Retinoic acid receptor RXR-alpha (Homo sapiens) (UniProt P19793); assay: ATG_RXRa_TRANS: Attagene TRANS-FACTORIAL HepG2 Assay for human Retinoid X Receptor alpha (RXRa) (AID 2283012)
# In short: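 HepG2 cells transiently transfected with multiplexed GAL4-UAS reporter units and chimeric NR-GAL4 fusions, dosed 24 h. Reporter mRNA measured by RT-PCR, FAM labelling, HpaI digestion and capillary electrophoresis; gain-of-signal fitted relative to DMSO baseline.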
# [2] = target: human Retinoid X Receptor beta (RXRb), RXRB (gene 6257) (UniProt P28702); assay: ATG_RXRb_TRANS: Attagene TRANS-FACTORIAL HepG2 Assay for human Retinoid X Receptor beta (RXRb) (AID 2283013)
# In short: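 HepG2 cells transiently transfected with multiplexed reporter units driven by GAL4-UAS and exogenous chimeric NR-Gal4 proteins; treated 24 h. Reporter mRNA measured by RT-PCR, 6-FAM labelling and capillary electrophoresis; gain-of-signal fitted versus DMSO baseline.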
# [3] = target: human Thyroid Receptor alpha (THRa1), THRA (gene 7067) (UniProt P10827); assay: ATG_THRa1_TRANS: Attagene TRANS-FACTORIAL HepG2 Assay for human Thyroid Receptor alpha (THRa1) (AID 2283014)
# In short: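 HepG2 cells transiently transfected with multiplexed GAL4-UAS reporter units for exogenous chimeric THRa1-Gal4; reporter mRNA measured 24 h after dosing by RT-PCR, 6-FAM labelling, HpaI digestion and capillary electrophoresis. Gain-of-signal fitted versus DMSO baseline.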
# [4] = read-out: E-selectin (Homo sapiens) (UniProt P16581); assay: BSK_3C_Eselectin: BioMAP Diversity Plus: 3C Assay for Eselectin Biomarker Activity (AID 2283015; active means hit-call score of the fitted dose curve at least 0.9, where 1 is the maximum; inactive means score below 0.9;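 on outcome: cell surface E-selectin protein quantified by ELISA 24 h after dosing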); settings: primary human endothelial cells (HUVEC); actives raise or lower the signal
# In short: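 Primary human umbilical vein endothelial cells (3C system) were dosed with chemical and cell-surface E-selectin measured by ELISA 24 h later. Bidirectional curve fitting used DMSO as negative control and baseline.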
# [5] = read-out: Interleukin-1 alpha (IL1a), IL1A (gene 3552); assay: BSK_BE3C_IL1a: BioMAP Diversity Plus: BE3C Assay for Interleukin-1 alpha (IL1a) Biomarker Activity (AID 2283016; active means hit-call score of the fitted dose curve at least 0.9, where 1 is the maximum; inactive means score below 0.9); settings: primary human bronchial epithelial cells; actives raise or lower the signal
# In short: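 Human primary bronchial epithelial cells (BE3C system) were dosed with compound and IL-1a measured by ELISA 24 h later. Activity was fitted bidirectionally against DMSO baseline; cytotoxicity was tracked in parallel cultures by SRB total-protein staining.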
# [6] = read-out: Monocyte Chemoattractant Protein-1 (MCP1), CCL2 (gene 6347); assay: BSK_3C_MCP1: BioMAP Diversity Plus: 3C Assay for Monocyte Chemoattractant Protein-1 (MCP1) Biomarker Activity (AID 2283017; active means hit-call score of the fitted dose curve at least 0.9, where 1 is the maximum; inactive means score below 0.9); settings: primary human endothelial cells (HUVEC); actives raise or lower the signal
# In short: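 Primary human umbilical vein endothelial cells (3C system) were exposed to test chemical for 24 h, after which MCP-1 was quantified by ELISA. Activity was fitted bidirectionally against DMSO as negative control and baseline.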
# [7] = read-out: Human Leukocyte Antigen - DR isotype (HLADR), HLA-DRA (gene 3122); assay: BSK_3C_HLADR: BioMAP Diversity Plus: 3C Assay for Human Leukocyte Antigen - DR isotype (HLADR) Biomarker Activity (AID 2283019; active means hit-call score of the fitted dose curve at least 0.9, where 1 is the maximum; inactive means score below 0.9;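 on outcome: ELISA of cell-surface HLA-DR on HUVEC 24 h after dosing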); settings: primary human endothelial cells (HUVEC); actives raise or lower the signal
# In short: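 Primary human umbilical vein endothelial cells (3C system) were dosed with compound and cell-surface HLA-DR was quantified by ELISA at 24 h. Activity was fitted bidirectionally against DMSO as negative control and baseline.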
# [8] = read-out: Interleukin-8 (IL8), CXCL8 (gene 3576); assay: BSK_3C_IL8: BioMAP Diversity Plus: 3C Assay for Interleukin-8 (IL8) Biomarker Activity (AID 2283020; active means hit-call score of the fitted dose curve at least 0.9, where 1 is the maximum; inactive means score below 0.9); settings: primary human endothelial cells (HUVEC); actives raise or lower the signal
# In short: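 Primary human umbilical vein endothelial cells (3C system) were exposed to test chemical for 24 h, then IL-8 was quantified by ELISA. Responses were fitted bidirectionally against DMSO vehicle as baseline.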
# human Retinoid X Receptor beta (RXRb), RXRB (gene 6257), sequence (P28702 whole entry, looked up, the tested form may be a part): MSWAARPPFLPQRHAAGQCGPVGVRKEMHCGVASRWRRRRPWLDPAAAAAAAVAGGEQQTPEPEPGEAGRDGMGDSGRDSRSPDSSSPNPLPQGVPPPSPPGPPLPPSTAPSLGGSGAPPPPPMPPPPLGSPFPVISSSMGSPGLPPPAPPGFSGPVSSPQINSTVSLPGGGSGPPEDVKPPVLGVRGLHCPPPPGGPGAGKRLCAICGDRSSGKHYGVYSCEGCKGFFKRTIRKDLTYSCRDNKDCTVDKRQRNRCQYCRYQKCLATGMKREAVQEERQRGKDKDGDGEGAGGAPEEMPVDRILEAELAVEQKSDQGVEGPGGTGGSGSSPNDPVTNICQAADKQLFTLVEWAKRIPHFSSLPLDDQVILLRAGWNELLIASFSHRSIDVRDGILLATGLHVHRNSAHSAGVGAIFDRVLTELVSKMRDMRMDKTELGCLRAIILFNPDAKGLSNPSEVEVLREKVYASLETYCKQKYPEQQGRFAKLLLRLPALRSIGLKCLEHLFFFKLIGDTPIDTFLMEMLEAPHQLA
# Retinoic acid receptor RXR-alpha (Homo sapiens), sequence (P19793 whole entry, looked up, the tested form may be a part): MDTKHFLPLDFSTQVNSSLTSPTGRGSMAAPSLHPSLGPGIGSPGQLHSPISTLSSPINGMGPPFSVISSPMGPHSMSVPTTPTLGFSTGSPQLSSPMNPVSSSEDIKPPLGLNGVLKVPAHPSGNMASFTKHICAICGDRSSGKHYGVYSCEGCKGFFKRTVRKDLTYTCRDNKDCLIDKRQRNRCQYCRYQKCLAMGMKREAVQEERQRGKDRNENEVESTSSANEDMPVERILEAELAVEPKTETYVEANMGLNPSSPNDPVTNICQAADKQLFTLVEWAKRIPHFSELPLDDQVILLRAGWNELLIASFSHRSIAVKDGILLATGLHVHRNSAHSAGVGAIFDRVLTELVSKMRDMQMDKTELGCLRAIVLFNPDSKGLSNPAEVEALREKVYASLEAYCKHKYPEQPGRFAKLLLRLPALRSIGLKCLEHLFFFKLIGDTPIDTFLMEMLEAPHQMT
# E-selectin (Homo sapiens), sequence (P16581 whole entry, looked up): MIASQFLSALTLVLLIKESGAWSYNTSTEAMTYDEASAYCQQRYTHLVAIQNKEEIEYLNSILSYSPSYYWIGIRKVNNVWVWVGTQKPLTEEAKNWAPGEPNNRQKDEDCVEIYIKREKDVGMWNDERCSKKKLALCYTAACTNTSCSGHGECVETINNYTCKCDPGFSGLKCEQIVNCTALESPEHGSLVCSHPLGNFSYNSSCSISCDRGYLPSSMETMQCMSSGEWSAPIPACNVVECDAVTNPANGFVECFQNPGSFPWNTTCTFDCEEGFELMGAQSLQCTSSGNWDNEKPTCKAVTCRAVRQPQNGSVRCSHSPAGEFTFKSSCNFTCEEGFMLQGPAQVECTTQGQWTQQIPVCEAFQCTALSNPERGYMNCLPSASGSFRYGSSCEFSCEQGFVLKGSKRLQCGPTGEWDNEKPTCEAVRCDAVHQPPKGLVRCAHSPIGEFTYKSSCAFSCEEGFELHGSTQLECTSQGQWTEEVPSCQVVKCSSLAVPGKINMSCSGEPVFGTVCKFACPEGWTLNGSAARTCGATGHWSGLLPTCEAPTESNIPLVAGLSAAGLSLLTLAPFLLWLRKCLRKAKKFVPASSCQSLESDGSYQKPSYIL
# human Thyroid Receptor alpha (THRa1), THRA (gene 7067), sequence (P10827 whole entry, looked up, the tested form may be a part): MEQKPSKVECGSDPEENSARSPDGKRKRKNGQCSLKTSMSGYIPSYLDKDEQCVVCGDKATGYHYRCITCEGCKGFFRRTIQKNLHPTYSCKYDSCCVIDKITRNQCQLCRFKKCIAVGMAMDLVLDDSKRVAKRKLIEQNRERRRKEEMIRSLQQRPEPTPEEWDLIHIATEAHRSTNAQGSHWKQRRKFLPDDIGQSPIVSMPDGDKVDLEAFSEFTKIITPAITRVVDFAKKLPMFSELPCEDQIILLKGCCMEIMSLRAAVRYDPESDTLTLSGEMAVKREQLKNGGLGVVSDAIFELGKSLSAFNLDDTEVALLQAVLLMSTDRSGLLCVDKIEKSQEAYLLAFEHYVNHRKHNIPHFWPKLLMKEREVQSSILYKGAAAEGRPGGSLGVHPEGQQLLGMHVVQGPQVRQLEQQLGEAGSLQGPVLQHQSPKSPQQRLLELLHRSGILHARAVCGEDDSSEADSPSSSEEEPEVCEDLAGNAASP
compound,measurement,setting,value
CCCCCCCCCC(C)C=O (centres undefined),outcome,[1],inactive
same,outcome,[2],inactive
COS(=O)(=O)O,outcome,[1],inactive
same,outcome,[2],inactive
same,outcome,[3],inactive
Nc1c(S(=O)(=O)O)cc(Br)c2c1C(=O)c1ccccc1C2=O,outcome,[1],inactive
same,outcome,[2],inactive
same,outcome,[3],inactive
COc1ccc(CCO)cc1,outcome,[1],inactive
same,outcome,[2],inactive
same,outcome,[3],inactive
CCCOC(=O)c1c(Cl)c(Cl)c(Cl)c(Cl)c1C(=O)OCCC,outcome,[1],inactive
same,AC50,[2],10.6 µM (active)
C1CCOC1,outcome,[1],inactive
same,outcome,[2],inactive
C=C(CC(=O)O)C(=O)O,outcome,[1],inactive
same,outcome,[2],inactive
N#Cc1ccc(CC(=O)c2cccc(C(F)(F)F)c2)cc1,AC50,[1],26.4 µM (active)
same,AC50,[2],5.99 µM (active)
same,AC50,[3],42 µM (active)
CC/C=C\CC/C=C/CO,outcome,[1],inactive
same,outcome,[2],inactive
Nc1ccccc1[N+](=O)[O-],outcome,[1],inactive
same,outcome,[2],inactive
CCCCC(CC)(CO)CO,outcome,[1],inactive
same,outcome,[2],inactive
Nc1ccc2cc(S(=O)(=O)O)cc(O)c2c1N=Nc1ccccc1C(F)(F)F,AC50,[1],78 µM (active)
same,AC50,[2],14.8 µM (active)
CC(C)(C)c1ccc(C(=O)O)cc1,outcome,[1],inactive
same,outcome,[2],inactive
C=CC(=O)OCCCC,outcome,[1],inactive
same,outcome,[2],inactive
same,outcome,[3],inactive
CCCCCCCCSCCO,outcome,[1],inactive
same,outcome,[2],inactive
CCCC(=O)C(CC)Sc1ccoc1C (centres undefined),outcome,[1],inactive
same,AC50,[2],46.1 µM (active)
same,outcome,[3],inactive
Clc1ccc(C(c2ccccc2Cl)C(Cl)Cl)cc1 (centres undefined),outcome,[1],inactive
same,AC50,[2],9.66 µM (active)
same,outcome,[3],inactive
CCC(=O)O[C@@H]1C[C@H]2CC[C@]1(C)C2(C)C,outcome,[1],inactive
same,outcome,[2],inactive
ClC(c1ccccc1)(c1ccccc1)c1ccccc1,outcome,[1],inactive
same,outcome,[2],inactive
Nc1c(Cl)cc(Cl)cc1[N+](=O)[O-],outcome,[1],inactive
same,outcome,[2],inactive
same,outcome,[3],inactive
BrCc1cccc(Oc2ccccc2)c1,outcome,[1],inactive
same,AC50,[2],66.9 µM (active)
same,outcome,[3],inactive
CC(C)NCC(O)COc1ccc(CC(N)=O)cc1 (centres undefined),outcome,[1],inactive
same,outcome,[2],inactive
CCCSc1ccc2nc(NC(=O)OC)[nH]c2c1,outcome,[1],inactive
same,outcome,[2],inactive
CC1(C)C(=O)N(Cl)C(=O)N1Br,outcome,[1],inactive
same,outcome,[2],inactive
CC(=O)O[C@H]1C[C@@H]2CC[C@@]1(C)C2(C)C,outcome,[1],inactive
same,outcome,[2],inactive
C[Si](C)(C)O[Si](C)(C)C,outcome,[1],inactive
same,outcome,[2],inactive
same,outcome,[3],inactive
C[C@H](CCC(=O)NCC(=O)O)[C@H]1CC[C@H]2[C@@H]3[C@H](O)C[C@@H]4C[C@H](O)CC[C@]4(C)[C@H]3C[C@H](O)[C@]12C,outcome,[1],inactive
same,outcome,[2],inactive
same,AC50,[3],68.7 µM (active)
C=CC(C)(O)CCC=C(C)C (centres undefined),outcome,[1],inactive
same,outcome,[2],inactive
same,outcome,[4],inactive
same,outcome,[5],inactive
same,outcome,[6],inactive
same,outcome,[7],inactive
same,outcome,[8],inactive
CCCCCC(C=O)=Cc1ccccc1,outcome,[1],inactive
same,AC50,[2],73.8 µM (active)
same,AC50,[4],35.2 µM (active)
same,outcome,[5],inactive
same,AC50,[6],31.5 µM (active)
same,AC50,[7],36.6 µM (active)
same,AC50,[8],28.8 µM (active)
CC(C=O)Cc1ccc(C(C)(C)C)cc1 (centres undefined),outcome,[1],inactive
same,outcome,[2],inactive
same,AC50,[4],30.8 µM (active)
same,outcome,[5],inactive
same,AC50,[6],30.6 µM (active)
same,AC50,[7],30.3 µM (active)
same,outcome,[8],inactive
CCCCCCCC(=O)OCC(O)CO (centres undefined),outcome,[1],inactive
same,outcome,[3],inactive
O=C1c2ccccc2C(=O)c2c(O)ccc(O)c21,outcome,[1],inactive
same,outcome,[2],inactive
same,outcome,[4],inactive
same,outcome,[5],inactive
same,outcome,[6],inactive
same,AC50,[7],8.08 µM (active)
same,AC50,[8],2.12 µM (active)
CCCCSCCCC,outcome,[1],inactive
same,outcome,[3],inactive
O=C1OC(=O)c2c(Cl)c(Cl)c(Cl)c(Cl)c21,outcome,[1],inactive
same,outcome,[2],inactive
same,outcome,[3],inactive
C1=CC2C3C=CC(C3)C2C1 (centres undefined),outcome,[1],inactive
same,outcome,[2],inactive
same,outcome,[3],inactive
same,outcome,[4],inactive
same,outcome,[5],inactive
same,outcome,[6],inactive
same,outcome,[7],inactive
same,outcome,[8],inactive
Cc1ccc(S(=O)(=O)Oc2ccc(N=Nc3ccc(-c4ccc(N=Nc5c(O)ccc6cc(S(=O)(=O)O)cc(S(=O)(=O)O)c56)c(C)c4)cc3C)cc2)cc1,outcome,[1],inactive
same,outcome,[2],inactive
same,outcome,[3],inactive
CC1(C)CCC[C@]2(C)[C@H]3CCO[C@]3(C)CC[C@@H]12,outcome,[1],inactive
same,outcome,[2],inactive
same,AC50,[4],36.9 µM (active) and 34.3 µM (active)
same,AC50,[5],28.7 µM (active) and 29.6 µM (active)
same,AC50,[6],26.4 µM (active) and 34.5 µM (active)
same,AC50,[7],33.8 µM (active) and 34.7 µM (active)
same,AC50,[8],31.5 µM (active) and 35.4 µM (active)
CCCC(O)C(O)CO (centres undefined),outcome,[1],inactive
same,outcome,[3],inactive
CCCCCCCCCCCCCCN(CCO)CCO,outcome,[1],inactive
same,outcome,[3],inactive
COc1ccc(CCN2CCC(Nc3nc4ccccc4n3Cc3ccc(F)cc3)CC2)cc1,outcome,[1],inactive
same,outcome,[3],inactive
same,AC50,[4],5 µM (active)
same,outcome,[5],inactive
same,AC50,[6],3.54 µM (active)
same,AC50,[7],6.77 µM (active)
same,AC50,[8],2.66 µM (active)
